# Where “and” joins values, the source holds several entries; their conditions need not be identical. Equal entries are not always repeated. Results filed as inconclusive are left out. Calls of active or inactive are those of the source.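 How the source made its calls, unless noted: active means normalized viability below 100% at a tested concentration; inactive means the rest.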
# Assays:
# [1] = system: Aerobactin synthetase IucA (Klebsiella pneumoniae); assay: IucA aerobactin synthetase inhibitors, biochemical, Tocris library, absorbance (AID 1345561; call rule not given here;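 further: 100% = enzyme without compound and 0% = no enzyme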); conditions: purified IucA enzyme assay, absorbance (OD) read-out; stronger effect = lower value;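 tested at 8 µM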
# [2] = growth inhibition of DIPG glioma cells, dose response, cell-based, SU-DIPG-XIII, MIPE4.0, CellTiter-Glo, qHTS (AID 1347061; cut-off not given, nearly all actives have AC50 up to about 37 µM;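 further: cells exposed to compound for 48 hours before readout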); conditions: SU-DIPG-XIII viability, CellTiter-Glo ATP luminescence
# [3] = growth inhibition of DIPG glioma cells, dose response, cell-based, JHH-DIPG-1, MIPE4.0, CellTiter-Glo, qHTS (AID 1347062; cut-off not given, nearly all actives have AC50 up to about 27 µM;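 on AC50: cells exposed to compound for two days before readout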); conditions: JHH-DIPG-1 viability, CellTiter-Glo ATP luminescence
# [4] = sensitizers of A549 cells to miR-34 induction, primary screen, imaging, A549 dox-inducible miR-34, nuclei and caspase counts (AID 1347080;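 active means compounds whose cell count with miR-34 switched on is under 0.7 times the count with it off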); conditions: A549 miR-34 inducible, Hoechst nuclei count, 48 h
# [5] = viability rescue of complex I mutant cybrids, primary screen, cell-based, galactose medium, ATP luminescence (AID 1645843;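 active means z-score of at least 1.8 in each of two replicates, scored against plate mean and spread of sample wells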;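 further: positive z means more ATP and so rescue of galactose-driven cybrid death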); conditions: complex I mutant cybrid cells, 72 h, stronger effect = higher value
# [6] = liver-stage malaria parasite growth inhibition, primary screen, cell-based, HepG2, luciferase luminescence, HepG2 viability (AID 624349; in the data active means parasite load remaining mostly below about 12%, no sharp cut-off; inactive means mostly above about 10%;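 further: 100% = mean of DMSO negative control wells on the same plate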); conditions: P. berghei liver stage in HepG2, luciferase luminescence, concentration not given here; parasite load remaining: stronger effect = lower value; viability: measured here: HepG2 viability without parasites
# [7] = modifiers of HSF1 nuclear foci, imaging, Selleck Cancer Library (AID 1347162; in the data active means plate-normalised HSF1 focus index below about 0.46); conditions: human cells, at 10 µM; SSMD: measured here: HSF1 foci SSMD mean; cell count: measured here: cell number; plate-normalised HSF1 focus index: stronger effect = lower value
# [8] = survival rescue of mitochondrial mutant cells in low glucose, primary screen, MELAS cybrids, Rieske KO mouse fibroblasts, CellTiter-Glo (AID 1508586;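 active means mean z-score across replicates of 1.96 or higher in either the MELAS or the Rieske mutant cell line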;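 further: z relative to plate mean and SD of compound and empty wells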)
# [9] = ovarian cancer cell viability with rucaparib, profiling panel, oncology-focused library, rucaparib conditional (AID 1508598); conditions: patient-derived ovarian cancer cells, CellTiter-Glo viability, 144 h, stronger effect = lower value
# [10] = SU-DIPG-XXV glioma cell viability, MIPE5.0 library, qHTS (AID 1347068; cut-off not given, nearly all actives have IC50 up to about 30 µM;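 on IC50: cells exposed to compound for 48 hours before viability readout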)
# [11] = circadian clock period modulators, cell-based, LOPAC library, luminescence reporter (AID 2774; call rule not given here;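 further: values are relative to mean of DMSO wells on each plate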); conditions: circadian reporter cells, at 7 µM, actives lie on both sides
# [12] = hESC survival regulators, cell-based (AID 493140; call rule not given here;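 further: cells exposed to compounds for four days before counting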); conditions: human embryonic stem cell survival screen; stronger effect = higher value
# [13] = system: Hepatitis C virus NS3 helicase; assay: HCV NS3 helicase inhibitors, primary screen, biochemical, fluorescence polarization, LOPAC1280 library (AID 687035; in the data active means inhibition above about 37%); conditions: Purified HCV NS3 helicase, Cy5-dT15 ssDNA binding fluorescence polarization; stronger effect = higher value; concentration not given here
# [14] = Cy5 fluorescence quenching or enhancement artefacts, artefact control for HCV NS3 helicase inhibitor project, biochemical, LOPAC1280 (AID 687037; call rule not given here); conditions: Cy5-DNA-NS3h complex fluorescence interference counterscreen
# [15] = inhibitors of Cryptococcus chitosan production, flow cytometry, Cibacron Brilliant Red staining (AID 1347148; call rule not given here;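 further: compound exposure lasted three days at 37 degrees C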); conditions: Cryptococcus neoformans chitosan, stronger effect = lower value; at 10 µM unless noted
# [16] = phospholipid biosynthesis inhibitors in animal cells, primary screen, cell-based, LOPAC library, screen 4 (AID 1347384; call rule not given here); conditions: phospholipid biosynthesis inhibition screen, at 10 µM
# [17] = stronger effect = lower value, cell number ratio, induced over uninduced
# [18] = measured here: relative caspase fold change +Dox/-Dox
# [19] = measured here: total cells with miR-34 induction, stronger effect = lower value
# [20] = measured here: total cells without miR-34 induction
# [21] = MELAS cybrid survival, CellTiter-Glo 48 h, stronger effect = higher value
# [22] = Rieske KO mouse fibroblast survival, CellTiter-Glo 72 h
# [23] = at 0.000305 µM, OCI-C5x cells, with rucaparib 10 µM, 100% = cells with rucaparib alone
# [24] = at 0.000305 µM, OCI-C5x cells, without rucaparib
# [25] = at 0.000305 µM, OCI-P5x cells, with rucaparib 20 µM, 100% = cells with rucaparib alone
# [26] = at 0.000305 µM, OCI-P5x cells, without rucaparib
# [27] = at 0.00122 µM, OCI-C5x cells, with rucaparib 10 µM, 100% = cells with rucaparib alone
# [28] = at 0.00122 µM, OCI-C5x cells, without rucaparib
# [29] = at 0.00122 µM, OCI-P5x cells, with rucaparib 20 µM, 100% = cells with rucaparib alone
# [30] = at 0.00122 µM, OCI-P5x cells, without rucaparib
# [31] = at 0.00488 µM, OCI-C5x cells, with rucaparib 10 µM, 100% = cells with rucaparib alone
# [32] = at 0.00488 µM, OCI-C5x cells, without rucaparib
# [33] = at 0.00488 µM, OCI-P5x cells, with rucaparib 20 µM, 100% = cells with rucaparib alone
# [34] = at 0.00488 µM, OCI-P5x cells, without rucaparib
# [35] = at 0.0195 µM, OCI-C5x cells, with rucaparib 10 µM, 100% = cells with rucaparib alone
# [36] = at 0.0195 µM, OCI-C5x cells, without rucaparib
# [37] = at 0.0195 µM, OCI-P5x cells, with rucaparib 20 µM, 100% = cells with rucaparib alone
# [38] = at 0.0195 µM, OCI-P5x cells, without rucaparib
# [39] = at 0.0781 µM, OCI-C5x cells, with rucaparib 10 µM, 100% = cells with rucaparib alone
# [40] = at 0.0781 µM, OCI-C5x cells, without rucaparib
# [41] = at 0.0781 µM, OCI-P5x cells, with rucaparib 20 µM, 100% = cells with rucaparib alone
# [42] = at 0.0781 µM, OCI-P5x cells, without rucaparib
# [43] = at 0.313 µM, OCI-C5x cells, with rucaparib 10 µM, 100% = cells with rucaparib alone
# [44] = at 0.313 µM, OCI-C5x cells, without rucaparib
# [45] = at 0.313 µM, OCI-P5x cells, with rucaparib 20 µM, 100% = cells with rucaparib alone
# [46] = at 0.313 µM, OCI-P5x cells, without rucaparib
# [47] = at 1.25 µM, OCI-C5x cells, with rucaparib 10 µM, 100% = cells with rucaparib alone
# [48] = at 1.25 µM, OCI-C5x cells, without rucaparib
# [49] = at 1.25 µM, OCI-P5x cells, with rucaparib 20 µM, 100% = cells with rucaparib alone
# [50] = at 1.25 µM, OCI-P5x cells, without rucaparib
# [51] = at 5 µM, OCI-C5x cells, with rucaparib 10 µM, 100% = cells with rucaparib alone
# [52] = at 5 µM, OCI-C5x cells, without rucaparib
# [53] = at 5 µM, OCI-P5x cells, with rucaparib 20 µM, 100% = cells with rucaparib alone
# [54] = at 5 µM, OCI-P5x cells, without rucaparib
smiles,measurement,setting,value
CC(C)(C)/[N+]([O-])=C/c1ccc(S(=O)(=O)O)cc1S(=O)(=O)O,remaining activity,[1],104% (inactive)
same,outcome,[2],inactive
same,outcome,[3],inactive
same,fold change,[4]; [17],1.35 (inactive)
same,fold change,[4]; [18],1.12
same,cell count,[4]; [19],7460
same,cell count,[4]; [20],5520
same,z-score,[5],2.67 (inactive)
Oc1ccc(Nc2nc(-c3ccc(Cl)cc3)cs2)cc1,parasite load remaining,[6],34.6% (inactive)
same,viability,[6],65.5%
same,remaining activity,[1],89% (inactive)
same,fold change,[4]; [17],0.947 (inactive) and 0.904 (inactive) and 0.869 (inactive)
same,fold change,[4]; [18],0.378 and 0.549 and 1.23
same,cell count,[4]; [19],4850 and 4920 and 2840
same,cell count,[4]; [20],5120 and 5440 and 3260
same,SSMD,[7],1.25
same,cell count,[7],6680
same,plate-normalised HSF1 focus index,[7],1.08 (inactive)
same,z-score,[8]; [21],-0.306
same,z-score,[8]; [22],2.78
same,z-score,[5],-0.695 (inactive)
O=C(/C=C/c1c(C(=O)O)[nH]c2cc(Cl)cc(Cl)c12)Nc1ccccc1,remaining activity,[1],87.2% (inactive)
same,outcome,[2],inactive
same,outcome,[3],inactive
same,fold change,[4]; [17],0.942 (inactive)
same,fold change,[4]; [18],1.32
same,cell count,[4]; [19],8890
same,cell count,[4]; [20],9440
same,z-score,[5],4.95 (active)
CC(C)c1onc(-c2c(Cl)cccc2Cl)c1COc1ccc(/C=C/c2cccc(C(=O)O)c2)c(Cl)c1,remaining activity,[1],99.1% (inactive)
same,outcome,[2],inactive
same,outcome,[3],inactive
same,fold change,[4]; [17],0.989 (inactive)
same,fold change,[4]; [18],1.32
same,cell count,[4]; [19],5590
same,cell count,[4]; [20],5650
same,SSMD,[7],2.06
same,cell count,[7],6870
same,plate-normalised HSF1 focus index,[7],1.11 (inactive)
same,viability,[9]; [23],95.7% (active)
same,viability,[9]; [24],107% (inactive)
same,viability,[9]; [25],90.8% (active)
same,viability,[9]; [26],87.3% (active)
same,viability,[9]; [27],107% (inactive)
same,viability,[9]; [28],97.6% (active)
same,viability,[9]; [29],99.3% (active)
same,viability,[9]; [30],89.4% (active)
same,viability,[9]; [31],103% (inactive)
same,viability,[9]; [32],97.6% (active)
same,viability,[9]; [33],102% (inactive)
same,viability,[9]; [34],91.9% (active)
same,viability,[9]; [35],101% (inactive)
same,viability,[9]; [36],98.1% (active)
same,viability,[9]; [37],100% (inactive)
same,viability,[9]; [38],98.8% (active)
same,viability,[9]; [39],99.7% (active)
same,viability,[9]; [40],105% (inactive)
same,viability,[9]; [41],104% (inactive)
same,viability,[9]; [42],97.9% (active)
same,viability,[9]; [43],97.6% (active)
same,viability,[9]; [44],97.8% (active)
same,viability,[9]; [45],106% (inactive)
same,viability,[9]; [46],100% (inactive)
same,viability,[9]; [47],102% (inactive)
same,viability,[9]; [48],97.1% (active)
same,viability,[9]; [49],103% (inactive)
same,viability,[9]; [50],101% (inactive)
same,viability,[9]; [51],76.1% (active)
same,viability,[9]; [52],89.5% (active)
same,viability,[9]; [53],99.6% (active)
same,viability,[9]; [54],98.8% (active)
same,z-score,[5],-0.665 (inactive)
O=C(c1ccc(Nc2nccc(-c3cc4ccccc4s3)n2)cc1)N1CCC(N2CCCC2)CC1,parasite load remaining,[6],27.7% (inactive)
same,viability,[6],86.2%
same,remaining activity,[1],98.9% (inactive)
same,AC50,[2],23.5 µM (active)
same,AC50,[3],18.7 µM (active)
same,IC50,[10],9.34 µM (active)
same,fold change,[4]; [17],1.04 (inactive) and 1.02 (inactive)
same,fold change,[4]; [18],0.636 and 0.577
same,cell count,[4]; [19],3590 and 394
same,cell count,[4]; [20],3460 and 385
same,z-score,[8]; [21],-0.0984 (inactive)
same,z-score,[8]; [22],0.125
same,z-score,[5],-0.705 (inactive)
O=c1cc(N2CCOCC2)oc2c(-c3ccccc3)cccc12,period change,[11],0.01 h (inactive)
same,survival,[12],83.6 (inactive)
same,parasite load remaining,[6],36% (inactive)
same,viability,[6],79.9%
same,inhibition,[13],-3% (inactive)
same,fluorescence ratio (interference),[14],1 (inactive)
same,remaining activity,[1],118% (inactive)
same,outcome,[2],inactive
same,outcome,[10],inactive
same,fold fluorescence,[15],9.29 [at 162.7 µM] (inactive)
same,SSMD,[7],1.15
same,cell count,[7],6500
same,plate-normalised HSF1 focus index,[7],1.06 (inactive)
same,outcome,[16],inactive
same,z-score,[8]; [21],-0.417 (inactive)
same,z-score,[8]; [22],0.668
same,viability,[9]; [23],97.6% (active)
same,viability,[9]; [24],103% (inactive)
same,viability,[9]; [25],93.4% (active)
same,viability,[9]; [26],83.4% (active)
same,viability,[9]; [27],102% (inactive)
same,viability,[9]; [28],103% (inactive)
same,viability,[9]; [29],97.2% (active)
same,viability,[9]; [30],86.3% (active)
same,viability,[9]; [31],93% (active)
same,viability,[9]; [32],104% (inactive)
same,viability,[9]; [33],99.1% (active)
same,viability,[9]; [34],95.7% (active)
same,viability,[9]; [35],102% (inactive)
same,viability,[9]; [36],104% (inactive)
same,viability,[9]; [37],98.1% (active)
same,viability,[9]; [38],96% (active)
same,viability,[9]; [39],106% (inactive)
same,viability,[9]; [40],101% (inactive)
same,viability,[9]; [41],102% (inactive)
same,viability,[9]; [42],98.9% (active)
same,viability,[9]; [43],106% (inactive)
same,viability,[9]; [44],108% (inactive)
same,viability,[9]; [45],98% (active)
same,viability,[9]; [46],97.6% (active)
same,viability,[9]; [47],94% (active)
same,viability,[9]; [48],109% (inactive)
same,viability,[9]; [49],99.6% (active)
same,viability,[9]; [50],102% (inactive)
same,viability,[9]; [51],98.7% (active)
same,viability,[9]; [52],107% (inactive)
same,viability,[9]; [53],96.2% (active)
same,viability,[9]; [54],93.7% (active)
same,z-score,[5],5.55 (active) and 5.94 (active)
CC(C)(Sc1ccc(CCN(CCCCC2CCCCC2)C(=O)NC2CCCCC2)cc1)C(=O)O,period change,[11],-0.015 h (inactive)
same,inhibition,[13],3% (inactive)
same,fluorescence ratio (interference),[14],1 (inactive)
same,remaining activity,[1],122% (inactive)
same,outcome,[3],inactive
same,outcome,[10],inactive
same,fold change,[4]; [17],0.945 (inactive) and 0.954 (inactive) and 0.926 (inactive)
same,fold change,[4]; [18],1.38 and 0.651 and 0.687
same,cell count,[4]; [19],8520 and 5920 and 7310
same,cell count,[4]; [20],9020 and 6210 and 7900
same,outcome,[16],inactive
same,z-score,[5],0.62 (inactive) and 1.14 (inactive)
